Assay results from the supplement of paper PMC11732987, “Enantioselective OTUD7B fragment discovery through chemoproteomics screening and high-throughput optimisation” (Communications Chemistry, 2025).

Tests used:
Test in all cases: log2 ratio of Biotin-Ahx-Ub-VS probe labelling (fragment/DMSO); higher = less target engagement (more negative = stronger competition), active = hit call of the paper (q ≤ 0.05, log2 ratio ≤ -1)
Settings in all cases: compound concentration: 200 uM; treatment time: 3 h
USP42 = target: T1, USP42 (UniProt Q9H9J4)
T1 sequence (whole entry): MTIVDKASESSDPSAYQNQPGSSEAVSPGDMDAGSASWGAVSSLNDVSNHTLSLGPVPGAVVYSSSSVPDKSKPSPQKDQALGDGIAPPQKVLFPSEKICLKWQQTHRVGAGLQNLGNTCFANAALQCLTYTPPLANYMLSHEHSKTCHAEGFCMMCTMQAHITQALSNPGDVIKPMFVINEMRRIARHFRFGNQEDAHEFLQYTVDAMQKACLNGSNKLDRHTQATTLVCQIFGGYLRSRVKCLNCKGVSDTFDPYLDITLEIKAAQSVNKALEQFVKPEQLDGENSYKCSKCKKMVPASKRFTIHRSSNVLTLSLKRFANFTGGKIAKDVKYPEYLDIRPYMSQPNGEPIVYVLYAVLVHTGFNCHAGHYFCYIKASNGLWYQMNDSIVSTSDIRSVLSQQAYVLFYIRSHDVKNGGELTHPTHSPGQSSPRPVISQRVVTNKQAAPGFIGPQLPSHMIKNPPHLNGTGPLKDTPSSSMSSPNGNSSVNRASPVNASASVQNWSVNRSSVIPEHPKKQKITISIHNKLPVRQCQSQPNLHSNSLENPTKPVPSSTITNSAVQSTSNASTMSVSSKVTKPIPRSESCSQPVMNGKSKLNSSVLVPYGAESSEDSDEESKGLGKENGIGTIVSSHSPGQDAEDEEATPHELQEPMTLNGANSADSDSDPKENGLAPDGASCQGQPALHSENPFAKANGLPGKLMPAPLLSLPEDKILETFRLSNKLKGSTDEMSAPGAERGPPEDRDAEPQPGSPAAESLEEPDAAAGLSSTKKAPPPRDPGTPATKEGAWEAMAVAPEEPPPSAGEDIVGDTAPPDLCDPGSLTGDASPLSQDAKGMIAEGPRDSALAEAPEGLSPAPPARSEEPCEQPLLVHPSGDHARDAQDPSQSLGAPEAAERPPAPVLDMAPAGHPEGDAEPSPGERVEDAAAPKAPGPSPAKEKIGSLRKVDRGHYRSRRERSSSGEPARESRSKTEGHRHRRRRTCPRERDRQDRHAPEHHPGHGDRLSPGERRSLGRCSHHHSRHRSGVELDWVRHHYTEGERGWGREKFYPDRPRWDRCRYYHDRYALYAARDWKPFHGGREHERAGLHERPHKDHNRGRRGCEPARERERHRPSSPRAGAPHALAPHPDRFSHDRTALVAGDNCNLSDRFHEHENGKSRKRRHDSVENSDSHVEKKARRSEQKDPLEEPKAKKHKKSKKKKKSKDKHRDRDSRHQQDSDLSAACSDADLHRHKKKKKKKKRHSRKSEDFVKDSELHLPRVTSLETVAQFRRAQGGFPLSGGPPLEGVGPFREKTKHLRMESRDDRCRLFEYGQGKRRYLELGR
Summary of the method: (§1)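 HEK293T lysate (495 µg per sample, in Tris/CHAPS/IGEPAL buffer with protease inhibitors) was treated in triplicate with fragment at 200 µM or with DMSO for 3 h. It was then treated with Biotin-Ahx-Ub-VS (0.5 µM final) for 1 h. Labelled DUBs were NeutrAvidin-enriched, digested with LysC and trypsin, and run by diaPASEF LC-MS/MS. Spectronaut label-free quantities were global-median-normalised. Values are average log2 ratios fragment/DMSO by unpaired t-test, using proteins with ≥2 unique peptides.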

USP46 = USP46 (UniProt P62068)
Summary of the method: as §1

USP47 = target: T2, USP47 (UniProt Q96K76)
T2 sequence (whole entry): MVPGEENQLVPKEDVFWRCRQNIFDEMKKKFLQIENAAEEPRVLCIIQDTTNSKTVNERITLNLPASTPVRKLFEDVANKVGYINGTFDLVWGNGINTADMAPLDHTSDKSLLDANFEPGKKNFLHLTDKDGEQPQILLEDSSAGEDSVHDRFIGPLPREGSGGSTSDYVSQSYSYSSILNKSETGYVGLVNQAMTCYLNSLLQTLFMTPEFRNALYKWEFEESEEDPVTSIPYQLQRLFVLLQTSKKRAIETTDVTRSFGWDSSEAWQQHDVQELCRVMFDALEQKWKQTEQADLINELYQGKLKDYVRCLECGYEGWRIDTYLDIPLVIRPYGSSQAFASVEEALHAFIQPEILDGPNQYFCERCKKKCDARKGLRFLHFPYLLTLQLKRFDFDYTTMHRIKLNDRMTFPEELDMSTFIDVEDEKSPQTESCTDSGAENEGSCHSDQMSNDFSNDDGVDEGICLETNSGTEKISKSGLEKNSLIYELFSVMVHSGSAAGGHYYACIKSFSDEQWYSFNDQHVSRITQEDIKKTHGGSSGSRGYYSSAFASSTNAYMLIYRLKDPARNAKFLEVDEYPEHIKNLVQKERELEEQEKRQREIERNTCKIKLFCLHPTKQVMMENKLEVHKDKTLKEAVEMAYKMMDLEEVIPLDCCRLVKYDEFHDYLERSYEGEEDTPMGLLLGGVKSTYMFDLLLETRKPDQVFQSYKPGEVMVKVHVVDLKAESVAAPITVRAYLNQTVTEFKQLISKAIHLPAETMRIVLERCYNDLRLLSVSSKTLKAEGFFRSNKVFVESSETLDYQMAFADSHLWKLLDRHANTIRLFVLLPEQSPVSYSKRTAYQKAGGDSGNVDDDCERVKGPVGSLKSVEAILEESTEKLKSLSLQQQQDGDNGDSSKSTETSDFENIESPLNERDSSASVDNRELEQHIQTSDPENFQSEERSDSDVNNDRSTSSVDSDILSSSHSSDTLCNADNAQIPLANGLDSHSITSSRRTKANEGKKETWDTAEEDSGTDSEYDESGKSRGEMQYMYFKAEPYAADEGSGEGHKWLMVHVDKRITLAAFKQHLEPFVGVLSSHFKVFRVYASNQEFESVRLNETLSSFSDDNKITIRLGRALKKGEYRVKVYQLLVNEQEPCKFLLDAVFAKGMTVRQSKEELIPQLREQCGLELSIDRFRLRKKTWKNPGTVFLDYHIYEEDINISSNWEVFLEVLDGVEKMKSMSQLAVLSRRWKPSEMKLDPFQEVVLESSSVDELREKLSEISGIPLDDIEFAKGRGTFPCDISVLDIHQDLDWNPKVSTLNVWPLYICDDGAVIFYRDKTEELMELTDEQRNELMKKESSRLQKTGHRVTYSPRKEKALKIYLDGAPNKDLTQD
Summary of the method: as §1

USP48 = target: T3, USP48 (UniProt Q86UV5)
T3 sequence (whole entry): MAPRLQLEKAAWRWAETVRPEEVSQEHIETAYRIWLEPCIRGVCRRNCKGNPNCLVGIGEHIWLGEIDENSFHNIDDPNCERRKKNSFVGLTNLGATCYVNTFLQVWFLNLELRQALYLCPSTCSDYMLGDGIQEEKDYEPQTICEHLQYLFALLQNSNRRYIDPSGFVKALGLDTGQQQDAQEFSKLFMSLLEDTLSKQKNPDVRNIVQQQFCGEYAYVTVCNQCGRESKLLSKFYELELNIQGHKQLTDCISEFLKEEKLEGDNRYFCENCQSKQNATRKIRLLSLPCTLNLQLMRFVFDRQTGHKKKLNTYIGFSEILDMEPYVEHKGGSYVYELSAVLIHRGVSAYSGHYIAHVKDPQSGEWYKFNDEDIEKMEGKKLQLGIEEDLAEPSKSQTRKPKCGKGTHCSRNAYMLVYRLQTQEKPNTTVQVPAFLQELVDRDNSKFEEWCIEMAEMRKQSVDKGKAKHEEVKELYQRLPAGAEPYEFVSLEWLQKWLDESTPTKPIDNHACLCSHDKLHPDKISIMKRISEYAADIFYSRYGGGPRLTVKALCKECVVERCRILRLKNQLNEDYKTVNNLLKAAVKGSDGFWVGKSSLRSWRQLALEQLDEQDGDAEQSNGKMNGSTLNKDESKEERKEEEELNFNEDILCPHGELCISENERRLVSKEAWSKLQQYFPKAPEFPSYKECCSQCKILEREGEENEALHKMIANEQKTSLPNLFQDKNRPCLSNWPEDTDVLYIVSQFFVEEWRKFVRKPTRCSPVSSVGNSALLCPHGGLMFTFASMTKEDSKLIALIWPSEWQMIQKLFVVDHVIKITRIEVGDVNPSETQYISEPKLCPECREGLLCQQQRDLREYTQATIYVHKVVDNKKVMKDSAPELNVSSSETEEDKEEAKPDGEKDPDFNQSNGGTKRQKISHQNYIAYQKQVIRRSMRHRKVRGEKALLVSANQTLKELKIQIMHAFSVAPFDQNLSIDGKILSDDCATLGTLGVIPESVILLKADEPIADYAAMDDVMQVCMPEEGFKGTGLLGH
Summary of the method: as §1

USP5 = target: T4, USP5 (UniProt P45974)
T4 sequence (whole entry): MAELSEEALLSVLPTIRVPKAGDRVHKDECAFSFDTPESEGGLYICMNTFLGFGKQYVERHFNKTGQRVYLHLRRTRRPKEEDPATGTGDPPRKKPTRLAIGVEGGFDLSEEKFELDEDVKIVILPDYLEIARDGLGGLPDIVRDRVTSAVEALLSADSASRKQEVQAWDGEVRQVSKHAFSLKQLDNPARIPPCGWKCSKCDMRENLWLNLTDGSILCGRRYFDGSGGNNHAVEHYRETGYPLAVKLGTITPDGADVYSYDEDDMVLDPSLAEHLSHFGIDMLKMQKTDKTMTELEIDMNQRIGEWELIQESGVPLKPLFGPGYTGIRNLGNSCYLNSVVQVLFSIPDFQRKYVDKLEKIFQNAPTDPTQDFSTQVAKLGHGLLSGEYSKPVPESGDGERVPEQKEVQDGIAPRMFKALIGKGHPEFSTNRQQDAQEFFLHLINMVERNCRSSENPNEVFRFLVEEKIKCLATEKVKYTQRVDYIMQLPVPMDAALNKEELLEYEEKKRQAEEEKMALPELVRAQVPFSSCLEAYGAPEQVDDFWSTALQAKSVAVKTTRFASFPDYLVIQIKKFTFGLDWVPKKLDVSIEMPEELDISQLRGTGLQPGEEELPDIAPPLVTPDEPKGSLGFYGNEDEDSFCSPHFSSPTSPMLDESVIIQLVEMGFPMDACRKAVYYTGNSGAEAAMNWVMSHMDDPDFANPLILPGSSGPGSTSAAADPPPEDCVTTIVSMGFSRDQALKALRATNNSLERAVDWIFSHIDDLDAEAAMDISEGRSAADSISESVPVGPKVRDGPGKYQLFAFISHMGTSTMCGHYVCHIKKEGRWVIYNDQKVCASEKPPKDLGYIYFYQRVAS
Summary of the method: as §1

USP54 = USP54 (UniProt Q70EL1)
Summary of the method: as §1

USP7 = USP7 (UniProt Q93009)
Summary of the method: as §1

USP8 = target: T5, USP8 (UniProt P40818)
T5 sequence (whole entry): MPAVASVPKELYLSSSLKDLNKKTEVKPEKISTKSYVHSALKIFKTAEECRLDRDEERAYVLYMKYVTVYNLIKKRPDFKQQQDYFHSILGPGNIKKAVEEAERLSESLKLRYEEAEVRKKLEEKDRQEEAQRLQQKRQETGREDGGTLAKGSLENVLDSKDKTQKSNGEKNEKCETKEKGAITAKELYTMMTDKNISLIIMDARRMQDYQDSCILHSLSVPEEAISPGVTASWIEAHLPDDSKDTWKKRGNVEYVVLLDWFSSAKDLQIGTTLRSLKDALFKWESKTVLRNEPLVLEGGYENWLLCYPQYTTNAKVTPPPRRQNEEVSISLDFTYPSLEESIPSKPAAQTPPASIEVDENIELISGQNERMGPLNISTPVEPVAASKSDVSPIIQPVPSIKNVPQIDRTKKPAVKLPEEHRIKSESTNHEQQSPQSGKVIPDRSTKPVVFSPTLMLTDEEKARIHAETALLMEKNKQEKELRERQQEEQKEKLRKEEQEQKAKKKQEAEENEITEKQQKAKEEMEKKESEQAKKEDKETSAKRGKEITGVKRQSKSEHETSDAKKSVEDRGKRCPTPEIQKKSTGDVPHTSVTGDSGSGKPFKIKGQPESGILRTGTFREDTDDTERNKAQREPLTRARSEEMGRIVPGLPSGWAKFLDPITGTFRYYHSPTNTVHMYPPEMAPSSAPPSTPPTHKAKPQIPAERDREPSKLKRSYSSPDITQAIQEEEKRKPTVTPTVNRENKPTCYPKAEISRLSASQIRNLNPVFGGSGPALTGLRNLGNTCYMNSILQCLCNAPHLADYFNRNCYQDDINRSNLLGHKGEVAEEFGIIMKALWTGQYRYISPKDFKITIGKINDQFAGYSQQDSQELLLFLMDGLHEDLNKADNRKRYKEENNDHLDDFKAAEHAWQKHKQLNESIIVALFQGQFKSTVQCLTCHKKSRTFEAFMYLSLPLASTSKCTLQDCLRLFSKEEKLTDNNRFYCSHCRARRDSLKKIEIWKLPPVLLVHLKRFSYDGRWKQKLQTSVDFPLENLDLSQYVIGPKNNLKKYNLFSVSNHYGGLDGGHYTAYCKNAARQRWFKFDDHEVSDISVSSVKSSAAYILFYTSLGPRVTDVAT
Summary of the method: as §1

Measured: log2 ratio of Biotin-Ahx-Ub-VS probe labelling

USP46, sequence (P62068 whole entry): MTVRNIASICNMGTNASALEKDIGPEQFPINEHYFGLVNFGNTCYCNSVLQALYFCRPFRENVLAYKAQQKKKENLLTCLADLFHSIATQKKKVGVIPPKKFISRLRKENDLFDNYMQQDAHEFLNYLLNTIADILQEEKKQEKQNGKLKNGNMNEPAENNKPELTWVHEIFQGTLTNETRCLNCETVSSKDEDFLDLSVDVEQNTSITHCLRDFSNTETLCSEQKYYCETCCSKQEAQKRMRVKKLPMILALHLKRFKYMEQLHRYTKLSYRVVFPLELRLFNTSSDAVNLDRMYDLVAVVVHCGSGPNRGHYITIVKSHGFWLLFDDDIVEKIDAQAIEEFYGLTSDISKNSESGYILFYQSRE
USP7, sequence (Q93009 whole entry, looked up): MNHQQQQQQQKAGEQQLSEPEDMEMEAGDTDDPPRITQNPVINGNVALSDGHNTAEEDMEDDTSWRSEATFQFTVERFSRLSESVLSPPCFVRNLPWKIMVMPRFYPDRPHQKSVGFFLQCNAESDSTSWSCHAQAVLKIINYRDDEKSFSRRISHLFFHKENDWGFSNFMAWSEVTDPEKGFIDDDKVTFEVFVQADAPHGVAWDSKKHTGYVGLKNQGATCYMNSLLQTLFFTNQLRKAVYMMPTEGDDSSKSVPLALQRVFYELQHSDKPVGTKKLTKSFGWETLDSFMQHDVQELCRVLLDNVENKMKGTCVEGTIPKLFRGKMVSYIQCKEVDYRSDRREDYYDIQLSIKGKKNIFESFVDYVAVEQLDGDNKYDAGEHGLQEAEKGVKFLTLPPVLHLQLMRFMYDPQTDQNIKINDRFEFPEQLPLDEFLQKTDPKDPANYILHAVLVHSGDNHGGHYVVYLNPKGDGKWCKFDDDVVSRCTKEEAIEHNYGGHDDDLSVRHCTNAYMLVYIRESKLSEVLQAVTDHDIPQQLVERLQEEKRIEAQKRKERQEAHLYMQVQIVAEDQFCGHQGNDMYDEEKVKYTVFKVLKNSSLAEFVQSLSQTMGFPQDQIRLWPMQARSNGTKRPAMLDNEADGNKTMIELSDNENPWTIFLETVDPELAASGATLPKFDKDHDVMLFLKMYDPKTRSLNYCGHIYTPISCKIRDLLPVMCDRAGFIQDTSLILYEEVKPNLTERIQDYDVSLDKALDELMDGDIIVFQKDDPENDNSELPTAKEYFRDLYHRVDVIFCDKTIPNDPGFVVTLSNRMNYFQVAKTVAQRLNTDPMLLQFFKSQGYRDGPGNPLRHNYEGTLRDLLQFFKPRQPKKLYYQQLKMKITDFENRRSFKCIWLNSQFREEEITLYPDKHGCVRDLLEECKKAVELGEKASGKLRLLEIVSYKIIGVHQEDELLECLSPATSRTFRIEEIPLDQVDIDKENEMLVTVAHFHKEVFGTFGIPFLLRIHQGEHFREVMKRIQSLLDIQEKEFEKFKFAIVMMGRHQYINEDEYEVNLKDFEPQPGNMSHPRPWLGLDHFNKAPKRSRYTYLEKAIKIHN
USP54, sequence (Q70EL1 whole entry): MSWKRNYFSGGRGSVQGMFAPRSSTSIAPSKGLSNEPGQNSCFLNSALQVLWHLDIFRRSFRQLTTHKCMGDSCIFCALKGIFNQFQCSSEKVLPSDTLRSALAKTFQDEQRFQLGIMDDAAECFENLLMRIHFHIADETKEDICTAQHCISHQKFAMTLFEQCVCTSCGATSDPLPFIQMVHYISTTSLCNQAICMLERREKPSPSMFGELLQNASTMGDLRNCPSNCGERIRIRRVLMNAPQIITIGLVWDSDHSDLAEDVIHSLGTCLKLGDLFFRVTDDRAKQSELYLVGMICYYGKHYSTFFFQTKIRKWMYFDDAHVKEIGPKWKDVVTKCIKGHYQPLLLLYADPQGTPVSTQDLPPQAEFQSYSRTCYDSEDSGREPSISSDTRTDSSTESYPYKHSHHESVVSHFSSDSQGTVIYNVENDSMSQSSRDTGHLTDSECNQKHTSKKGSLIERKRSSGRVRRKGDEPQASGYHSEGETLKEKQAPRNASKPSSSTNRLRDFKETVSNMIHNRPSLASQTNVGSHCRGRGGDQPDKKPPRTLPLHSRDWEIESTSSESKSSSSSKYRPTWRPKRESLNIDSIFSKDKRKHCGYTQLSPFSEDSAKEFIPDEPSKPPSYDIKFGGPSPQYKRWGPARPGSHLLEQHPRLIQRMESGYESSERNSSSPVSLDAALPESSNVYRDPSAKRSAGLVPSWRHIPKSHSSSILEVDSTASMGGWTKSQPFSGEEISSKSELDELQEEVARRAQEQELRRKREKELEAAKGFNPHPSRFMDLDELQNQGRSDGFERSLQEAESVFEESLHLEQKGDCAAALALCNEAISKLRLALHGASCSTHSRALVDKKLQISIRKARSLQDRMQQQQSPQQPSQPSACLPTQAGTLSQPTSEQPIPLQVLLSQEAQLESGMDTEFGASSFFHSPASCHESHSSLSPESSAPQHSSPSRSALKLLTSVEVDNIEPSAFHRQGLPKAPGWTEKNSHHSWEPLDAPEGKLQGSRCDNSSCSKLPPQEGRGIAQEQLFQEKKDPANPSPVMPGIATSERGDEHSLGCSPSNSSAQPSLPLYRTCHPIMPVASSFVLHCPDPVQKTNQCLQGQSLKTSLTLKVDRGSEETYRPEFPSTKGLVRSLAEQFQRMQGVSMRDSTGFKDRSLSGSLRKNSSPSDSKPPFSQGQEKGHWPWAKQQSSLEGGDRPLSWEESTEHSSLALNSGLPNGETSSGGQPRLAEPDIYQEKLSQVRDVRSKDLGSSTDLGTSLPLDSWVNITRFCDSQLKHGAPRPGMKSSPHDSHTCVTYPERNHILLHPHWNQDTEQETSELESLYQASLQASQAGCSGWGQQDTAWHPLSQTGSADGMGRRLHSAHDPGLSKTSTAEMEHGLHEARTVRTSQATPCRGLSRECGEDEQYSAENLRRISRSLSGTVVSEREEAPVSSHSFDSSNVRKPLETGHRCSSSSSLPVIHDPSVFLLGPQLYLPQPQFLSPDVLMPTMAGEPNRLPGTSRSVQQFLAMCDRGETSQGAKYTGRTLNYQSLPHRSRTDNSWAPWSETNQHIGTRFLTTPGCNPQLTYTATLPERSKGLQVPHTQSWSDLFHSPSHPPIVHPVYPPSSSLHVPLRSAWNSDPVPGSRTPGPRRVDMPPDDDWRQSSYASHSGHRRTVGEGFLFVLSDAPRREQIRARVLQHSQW

O=C(CCl)N1CCCCCC1c1ncon1 (stereo not drawn)
inactive: USP42 -0.342 | USP46 0.113 | USP47 -0.552 | USP48 -0.467 | USP5 0.214 | USP54 0.731 | USP7 -0.491 | USP8 -0.0227
